# In the library only some 11% were active in any assay of this set; here they are far more common.
# VDR inhibitor – vitamin D3 receptor (human) inhibition; VDR-SRC2-3 peptide fluorescence polarization, 2 h; Potency, µM, inactives show max response, negative = inhibition, hits mostly inhibitors; 400,000 tested, 0.93% active; also: % is scaled to controls: 0 for no effect and ±100 for the full control effect
#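 Reagent solutions, kept cold and dark, are dispensed first; compounds are then pinned in at 23 nl, plates briefly spun, and incubated 2 h at ambient temperature. Inhibition of VDR–SRC2-3 peptide binding is read by fluorescence polarization.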
# JMJD2A Tudor – JMJD2A Tudor domain (human) inhibition. AlphaScreen JMJD2A-Tudor / H3K4me3 peptide binding. 390,000 tested, 4.4% active. Potency, µM (doses to about 114 µM), inactives show at the highest dose activity change, negative = inhibition, usual class: inhibitors. AID 504339; also: % is scaled to controls: 0 for no effect and ±100 for the full control effect; nearly all actives have a fitted effect of over 50% in size
# HP1b chromo inh – inhibitors of HP1-beta chromodomain binding to methylated histone tails | AlphaScreen HP1-beta / biotin-H3K9me3 peptide binding | Potency, µM (series often up to 114 µM), inactives show at the top dose activity change, negative = inhibition, actives largely listed as inhibitors | 390,000 tested, 0.56% active | P83916; also: nearly all actives have a fitted effect of over 70% in size
# Target sequence (P83916 whole entry, looked up): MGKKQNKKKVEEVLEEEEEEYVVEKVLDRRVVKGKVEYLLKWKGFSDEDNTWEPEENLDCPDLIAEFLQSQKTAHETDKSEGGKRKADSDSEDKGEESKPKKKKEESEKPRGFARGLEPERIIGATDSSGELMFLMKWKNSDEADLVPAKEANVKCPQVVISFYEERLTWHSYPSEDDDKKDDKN
#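 Compound inhibition of the preformed complex between 50 nM HP1-beta and 50 nM biotinylated H3K9me3 peptide was read by AlphaScreen. Buffer was PBS pH 7.4 with 0.01% Tween-20. Incubations ran 30 min at room temperature, with 10 ug/mL donor/acceptor beads.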
# BAZ2B inh – blocks human BAZ2B; Potency, µM (titrated, usually from 114 µM), without a hit: top-dose activity change, negative = inhibition, actives largely listed as inhibitors; Q9UIF8; 360,000 tested, 4.4% active; AlphaScreen BAZ2B-H3K14Ac peptide displacement; also: % is scaled to controls: 0 for no effect and ±100 for the full control effect; nearly all actives have a fitted effect of over 60% in size
#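 In this displacement format the biotinylated H3(5-23) peptide acetylated at Lys14 serves as ligand at 50 nM, with BAZ2B at 50 nM in PBS pH 7.4 containing 0.01% Tween-20. Donor and acceptor beads are 10 ug/mL final.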
# G9a inh – blocks human histone lysine methyltransferase G9a. Q96KQ7. G9a H3K9 monomethylation, AlphaScreen, 2 h. Potency, µM (titrated, usually from 102 µM), inactives show top-dose activity, negative = inhibition, most hits filed as inhibitors. 350,000 tested, 8.8% active. AID 504332; also: % is scaled to controls: 0 for no effect and ±100 for the full control effect; nearly all actives have a fitted effect of over 75% in size
# Target sequence (Q96KQ7 913-1193 limits assumed): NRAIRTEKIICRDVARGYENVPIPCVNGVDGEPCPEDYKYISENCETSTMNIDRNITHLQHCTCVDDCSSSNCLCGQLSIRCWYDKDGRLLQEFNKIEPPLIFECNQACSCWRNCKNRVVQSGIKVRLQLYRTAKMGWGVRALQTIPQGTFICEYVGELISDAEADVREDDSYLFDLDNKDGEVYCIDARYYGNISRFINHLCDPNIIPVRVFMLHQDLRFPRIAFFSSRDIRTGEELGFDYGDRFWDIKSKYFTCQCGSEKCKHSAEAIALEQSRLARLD
#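 Using a bead-based AlphaScreen, monomethylated H3K9 product from 2 h room-temperature reactions (G9a 20 nM, peptide 500 nM, SAM 20 uM) was detected with 0.5 ug/mL rabbit anti-H3K9me1 antibody.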
# PLK1 PBD inh – inhibitors of human PLK1 polo-box domain binding. 360,000 tested, 2.8% active. Plk1 PBD binding of FITC phosphopeptide, fluorescence polarization. P53350. AID 720504. Potency, µM, for inactives: max response, negative = inhibition, most hits filed as inhibitors; also: series mostly up to about 57 µM; % is scaled to controls: 0 for no effect and ±100 for the full control effect; nearly all actives have a fitted effect of over 65% in size
# Numbers without * were called inactive; ? = inconclusive; . = no result shown; [ ] = another dose, or the depositor's remark. Calls follow the shape of the dose curve; as a rule, active = well fitted curve in the direction sought with a large enough effect; inconclusive = small, poorly fitted or top-dose-only effect, or another doubt; inactive = no such curve, though single readings can be large; an effect the other way counts as inactive or inconclusive. Potency is read from the fitted curve at half-maximal effect.
SMILES,VDR inhibitor,JMJD2A Tudor,HP1b chromo inh,BAZ2B inh,G9a inh,PLK1 PBD inh
COCc1nnc(NC(=O)COc2ccc3c(c2)OCO3)s1,8.4%,-21.6%,?,-30.5%,22.4µM*,16.8µM*
CSc1nnc(NC(=O)c2cc(=O)c3cc(C)cc(C)c3o2)s1,-17.6%,-24.0%,-10.8%,-3.5%,.,-8.8%
O=C(Cc1ccc(Cl)cc1)Nc1ccc(CN2CCCCC2)cc1,-12.4%,-14.8%,21.1%,0.0%,?,-2.3%
CCOc1ccc(C(=O)Nc2ncn[nH]2)cc1,-14.1%,-17.7%,32.2%,50.1µM*,-6.7%,-9.1%
Fc1ccc(-c2ccnc(=S)[nH]2)cc1,?,4.9%,15.9%,1.6%,-49.0%[12.7 µM],9.47µM*
COc1ccc(-c2ccccc2C2C3C=CCCC3(C)C(=O)N2Cc2ccccc2)cc1 (configuration not stated),79.4µM*,-19.3%,26.9%,.,.,.
O=C(CN1C(=O)/C(=C/c2ccccc2)SC1=S)Nc1cccnc1,10.2%,-8.2%,52.1%,?,11.0%,-12.5%
O=C(O)COc1ccc2ccccc2c1,3.7%,.,.,.,.,.
Clc1ccc(CN2CCCCCC2)cc1,-6.3%,1.78µM*,?,?,12.6µM*,-7.1%
O=C(COc1cc(Cl)c(Cl)cc1Cl)Nc1ccncc1,17.0%,89.1µM*,-10.0%,9.4%,15.5%[12.7 µM],?
CCOC(=O)c1[nH]c2ccc(OC)cc2c1NC(=O)c1ccccc1C(=O)O,1.3%,-18.9%,50.3%,-7.0%,44.7µM*,-7.4%
CC(C)Oc1ccc(C(=O)Nc2nonc2-c2ccc(OC(C)C)cc2)cc1,-1.7%,-28.0%,8.9%,-0.6%,-19.0%[59 µM],.
CC(C)(C)c1ccc(OCC(=O)Nc2ccc3c4c(cccc24)C(=O)NC3=O)cc1,-20.9%,79.4µM*,8.3%,-5.0%,.,?
COCCNC(=O)C(c1ccc(C)o1)N(CCOC)C(=O)Cn1nnc2ccccc21 (configuration not stated),-25.2%,-12.0%,-9.7%,-19.2%,-5.9%,26.7µM*
Cc1noc(C)c1-c1nc(NCc2cccs2)c2ccccc2n1,44.7µM*,.,.,.,-46.0%[0.501 µM],.
CCC(Sc1nc2nccnc2c(=O)n1Cc1ccc(F)cc1)C(=O)NC1CCCCC1 (configuration not stated),2.4%,-0.7%,46.1%,3.9%,13.2%[59 µM],.
CC(C)(C)C(=O)/C(C#N)=C/c1cccs1,-9.4%,-15.8%,-4.6%,-26.9%,2.4%,-10.5%
COc1ccc(CNC2CCCC2)c(OC)c1OC,-0.9%,-4.4%,16.5%,13.1%,20.2%[12.7 µM],-4.4%
CC(=O)Nc1ccc(S(=O)(=O)NCC(CCC(=O)O)C(F)(F)F)cc1 (configuration not stated),?,15.8µM*,-3.3%,-13.3%,-1.2%,13.4µM*
CC(=O)Nc1scc(-c2ccccc2)[n+]1-c1ccc(C)cc1,-10.1%,-12.8%,31.0%,?,50.1µM*,-3.2%
COC(=O)c1sc(S(=O)(=O)Nc2ccc(Br)cc2)c(C(=O)OC)c1C,-15.8%,-28.8%,18.9%,-9.3%,-70.5%,?
COCCNc1nnc(Cc2ccc(OC)c(OC)c2)c(=O)[nH]1,-20.7%,-4.5%,30.8%,7.4%,23.1%,-9.1%
O=C(CCn1c(=O)c2cccn2c2cccnc21)Nc1ccccc1C(F)(F)F,-3.1%,-22.0%,-0.3%,-4.4%,-7.2%[59 µM],.
COc1cccc(CNC(=O)c2cccn2-c2nnc(N3CCCC3)s2)c1,4.5%,-2.9%,19.6%,1.7%,-0.1%[59 µM],.
c1ccc(C2=NNC(=NCc3ccc4c(c3)OCO4)SC2)cc1,-20.7%,-27.2%,5.7%,-37.3%,39.8µM*,?
SMILES,VDR inhibitor,JMJD2A Tudor,HP1b chromo inh,BAZ2B inh,G9a inh,PLK1 PBD inh
COc1ccccc1N1CC=C(c2cccc([N+](=O)[O-])c2)NC1=O,-6.0%,-13.7%,35.1%,-20.2%,39.8µM*,-7.9%
CN(C)c1cccc(C(=O)OCC(=O)N(C)c2ccccc2)c1,-2.4%,?,-23.2%,?,-14.9%,-16.5%
Cc1cc(=O)[nH]c(SCC(=O)OCc2ccccc2)c1C#N,-22.7%,?,-6.8%,1.8%,-5.6%[0.501 µM],21.2µM*
COc1ccc(CNC(=O)CCNS(=O)(=O)c2ccc(NC(C)=O)cc2)cc1OC,5.1%,-2.7%,29.8%,4.9%,27.4%[12.7 µM],-2.3%
Cc1cccc(Cn2c(=O)n(Cc3ccc4c(c3)OCO4)c(=O)c3oc4ccccc4c32)c1,-2.6%,6.2%,55.5%,-3.8%,6.1%[59 µM],.
COc1ccccc1CNC(=O)CN(C)S(=O)(=O)c1ccc2c(c1)n(C)c(=O)c(=O)n2C,-5.3%,-12.4%,23.9%,-3.5%,1.0%,-6.5%
COc1ccc(C2C(C(=O)c3cccs3)=C(O)C(=O)N2Cc2cccnc2)cc1OC (configuration not stated),-9.6%,-10.9%,41.5%,24.5%,44.7%,-13.4%
CCOC(=O)N(CC)OC(=O)Nc1ccc(Cl)cc1,-23.7%,-18.8%,-9.4%,-6.3%,23.7%[12.7 µM],8.44µM*
COc1ccccc1-c1cc(C(=O)Nc2sc3c(c2C#N)CCC(C)C3)c2ccccc2n1 (configuration not stated),-7.4%,7.6%[11.4 µM],-20.4%,-4.8%,14.0%[2.33 µM],26.7µM*
CC1CC(CC(=O)NNc2nc(-c3ccccc3)cs2)C(=O)O1 (configuration not stated),0.4%,0.3%,54.9%,-10.7%,3.4%,0.0%
COc1ccc(Cl)cc1NC(=O)C/C(C)=N/NC(=O)c1ccc(O)cc1,-22.3%,-12.2%,30.4%,-28.1%,70.8µM*,-9.3%
O=C(O)CN1C(=O)/C(=C\c2cccc(OC(=O)c3ccco3)c2)SC1=S,-20.7%,-23.8%,-6.4%,-9.3%,1.0%,-20.7%
COc1ccc(OCC(O)CNCCOc2ccccc2OC)c(C(C)(C)C)c1 (configuration not stated),-15.1%,22.4µM*,-0.9%,50.1µM*,?,?
O=C1NC[C@@H](CCCCN2CCN(CCC3CCCCC3)C(=O)C2=O)N(Cc2ccccc2)C1=O,.,.,.,.,.,-7.8%
CC(=O)Nc1ccc2c(c1)ncn2C,9.1%,-14.5%[57.1 µM],59.9%,-1.3%,-0.1%[59 µM],-4.0%
CC[n+]1ccccc1/C=C/c1ccc(N(C)C)cc1,-23.5%,?,-0.7%,?,28.2µM*,7.8%
CCCCn1c(NC(=O)c2ccccc2Cl)c(C#N)c2nc3ccccc3nc21,44.7µM*,19.4%,74.0%,43.3%,32.6%[59 µM],26.7µM*
CCCC1=[N+](CC(=O)c2ccccc2)CCn2c(C)ccc21,10.2%,-14.0%,30.2%,-8.9%,?,-1.0%
COc1ccc(OC)c(NC(=O)CN(C)CC(=O)Nc2ccccc2Br)c1,1.5%,8.91µM*,-3.3%,44.7µM*,7.94µM*,-11.5%
COc1ccc(CCNC(=O)c2cc3c(-c4ccc(OC)c(OC)c4)nn(C)c3s2)cc1OC,-9.2%,-26.7%,17.6%,.,-26.2%[59 µM],.
